Active and inactive are the calls of the source. Unless noted, the rule behind the calls is not given here.
What was measured:
[1] = anti-His antibody binders, primary screen, artefact control for SMM control protein annotation, biochemical, small-molecule microarray, 635 nm fluorescence (AID 1128); settings: anti-His Alexa647 antibody binding, higher = more signal;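 note: score merges feature fluorescence with signal-to-noise for each printed compound spot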
[2] = tested on: Human papillomavirus type 1a E7 protein (residues 1-88); test: HPV1a E7 small-molecule binders, primary screen, biochemical, small-molecule microarray, residues 1-88, 635 nm (AID 1129); settings: small-molecule microarray binding, fluorescence 635 nm; higher = more signal
[3] = target: Focal adhesion kinase 1 (Homo sapiens) (UniProt Q05397); test: small-molecule microarray binders of FAK, primary screen, biochemical, 635/667 nm fluorescence, BSA, DTT (AID 1130); settings: PTK2 binding, 635 nm fluorescence, higher = more signal;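 note: composite of spot emission at 667 nm and signal to noise over triplicate slides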
Sequence of Focal adhesion kinase 1 (Homo sapiens) (Q05397 whole entry, looked up): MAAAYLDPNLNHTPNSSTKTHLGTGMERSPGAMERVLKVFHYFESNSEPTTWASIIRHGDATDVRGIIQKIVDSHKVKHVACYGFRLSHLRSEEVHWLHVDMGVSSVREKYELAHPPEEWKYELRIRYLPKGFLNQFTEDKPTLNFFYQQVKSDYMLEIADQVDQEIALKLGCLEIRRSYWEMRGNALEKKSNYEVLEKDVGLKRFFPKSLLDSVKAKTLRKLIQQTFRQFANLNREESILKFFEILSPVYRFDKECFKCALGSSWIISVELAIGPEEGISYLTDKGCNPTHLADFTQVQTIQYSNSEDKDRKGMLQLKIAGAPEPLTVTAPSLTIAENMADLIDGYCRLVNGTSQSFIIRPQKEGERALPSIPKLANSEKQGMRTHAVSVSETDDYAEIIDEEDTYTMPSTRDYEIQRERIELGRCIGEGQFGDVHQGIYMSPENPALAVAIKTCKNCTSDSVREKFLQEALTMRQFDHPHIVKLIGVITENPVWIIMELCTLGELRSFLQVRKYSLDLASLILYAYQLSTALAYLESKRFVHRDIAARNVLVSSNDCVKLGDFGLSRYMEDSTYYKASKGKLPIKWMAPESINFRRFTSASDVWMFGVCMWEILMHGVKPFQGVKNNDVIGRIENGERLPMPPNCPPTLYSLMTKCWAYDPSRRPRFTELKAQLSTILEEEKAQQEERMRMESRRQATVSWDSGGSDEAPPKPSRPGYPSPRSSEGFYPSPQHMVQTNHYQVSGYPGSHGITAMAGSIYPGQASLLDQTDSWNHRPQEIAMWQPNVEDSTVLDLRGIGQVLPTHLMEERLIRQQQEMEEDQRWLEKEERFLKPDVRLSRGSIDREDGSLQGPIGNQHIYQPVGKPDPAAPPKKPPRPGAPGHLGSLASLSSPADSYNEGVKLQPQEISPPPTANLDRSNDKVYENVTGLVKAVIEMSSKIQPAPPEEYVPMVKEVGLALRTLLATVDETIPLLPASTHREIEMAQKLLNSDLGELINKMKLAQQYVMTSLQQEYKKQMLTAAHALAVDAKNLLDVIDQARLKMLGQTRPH

[4] = tested on: Fibrinogen (Alexa647-labelled); test: fibrinogen binders on compound microarrays, profiling panel, artefact control for SMM control-protein annotation, biochemical, small-molecule microarray, 635/667 nm fluorescence (AID 1131); settings: fibrinogen-A647 binding fluorescence, higher = more signal;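 note: z-score merges 667 nm fluorescence with per-spot signal-to-noise over triplicate slides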
[5] = target: Follistatin (Homo sapiens) (UniProt P19883); test: follistatin binders on small-molecule microarrays, primary screen, biochemical, small-molecule microarray, 635/667 nm fluorescence (AID 1132); settings: FST binding, 635 nm fluorescence, higher = more signal
Sequence of Follistatin (Homo sapiens) (P19883 whole entry, looked up): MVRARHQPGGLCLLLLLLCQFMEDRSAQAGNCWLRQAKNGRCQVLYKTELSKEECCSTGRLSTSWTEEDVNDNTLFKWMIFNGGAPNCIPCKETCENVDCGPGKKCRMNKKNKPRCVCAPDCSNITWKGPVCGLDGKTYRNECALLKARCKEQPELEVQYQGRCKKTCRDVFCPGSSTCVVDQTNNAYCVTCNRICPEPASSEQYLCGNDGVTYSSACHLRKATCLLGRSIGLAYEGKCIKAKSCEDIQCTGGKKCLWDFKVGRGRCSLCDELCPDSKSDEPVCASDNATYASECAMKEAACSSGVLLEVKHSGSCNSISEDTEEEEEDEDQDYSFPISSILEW

[6] = target: Fibroblast growth factor 2 (Homo sapiens) (UniProt P09038); test: FGF2 binders on small-molecule microarrays, primary screen, biochemical, small-molecule microarray, 635/667 nm fluorescence (AID 1133); settings: small-molecule microarray binding, FGF2, fluorescence 635/667; higher = more signal
Sequence of Fibroblast growth factor 2 (Homo sapiens) (P09038 whole entry, looked up): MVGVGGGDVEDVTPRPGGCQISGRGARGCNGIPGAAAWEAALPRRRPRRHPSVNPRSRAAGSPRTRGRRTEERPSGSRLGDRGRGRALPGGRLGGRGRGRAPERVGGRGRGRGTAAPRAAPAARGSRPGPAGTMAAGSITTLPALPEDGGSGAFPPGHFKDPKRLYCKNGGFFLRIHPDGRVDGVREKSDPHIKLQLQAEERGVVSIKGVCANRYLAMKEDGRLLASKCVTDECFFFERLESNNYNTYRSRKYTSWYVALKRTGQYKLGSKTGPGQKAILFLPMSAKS

[7] = mitochondrial membrane potential change in A549 cells, profiling panel, cell-based, JC-1 fluorescence, basal, 24 h, 100 nL (AID 1138); settings: higher = more signal;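 note: A549 lung adenocarcinoma cells under basal conditions with no added stimulus; test concentration not given here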
Lefty1 = Lefty1 binders on small-molecule microarrays, primary screen, biochemical, small-molecule microarray, 635/667 nm fluorescence (AID 1139); settings: small-molecule microarray binding, fluorescence 635/667; higher = more signal
[8] = tested on: wheat germ agglutinin (Triticum aestivum), Alexa647-labelled; test: wheat germ agglutinin binders on compound microarrays, profiling panel, artefact control for SMM control-protein annotation, biochemical, small-molecule microarray, 635/667 nm fluorescence (AID 1140); settings: WGA-A647 binding, 635 nm fluorescence, higher = more signal;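 note: score merges 667 nm feature emission with signal to noise over triplicate slides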
[9] = target: Luciferin 4-monooxygenase (Photinus pyralis) (UniProt P08659); test: firefly luciferase enzyme inhibitors, primary screen, biochemical, luminescence, purified enzyme, 2006 set (AID 1141); settings: SteadyGlo luminescence, 30 min, higher = more signal, called active from +8 up or from −8 down;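 note: cell-free assay with purified firefly luciferase at 100 ng per well in PBS; test concentration not given here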
Sequence of Luciferin 4-monooxygenase (Photinus pyralis) (P08659 whole entry, looked up): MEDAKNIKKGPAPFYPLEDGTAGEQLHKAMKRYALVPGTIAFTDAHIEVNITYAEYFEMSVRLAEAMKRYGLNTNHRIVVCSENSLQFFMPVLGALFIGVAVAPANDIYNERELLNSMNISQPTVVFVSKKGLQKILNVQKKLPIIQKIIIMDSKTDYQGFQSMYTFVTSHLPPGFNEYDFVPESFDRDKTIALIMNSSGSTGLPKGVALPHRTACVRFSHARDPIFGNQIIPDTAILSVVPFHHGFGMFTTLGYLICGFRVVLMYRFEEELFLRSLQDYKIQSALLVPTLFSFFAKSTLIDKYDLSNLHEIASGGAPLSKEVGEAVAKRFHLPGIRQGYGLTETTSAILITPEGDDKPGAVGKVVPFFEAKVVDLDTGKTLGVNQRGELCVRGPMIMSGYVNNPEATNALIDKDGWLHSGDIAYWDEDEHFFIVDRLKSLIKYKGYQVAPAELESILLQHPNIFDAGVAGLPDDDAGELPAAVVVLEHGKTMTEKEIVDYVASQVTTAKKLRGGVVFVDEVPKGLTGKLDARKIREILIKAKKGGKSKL

[10] = tested on: Wnt5a (protein binding on small-molecule microarray); test: Wnt5a binders on small-molecule microarray, primary screen, biophysical, 635/667 nm fluorescence (AID 1142); settings: 635 nm fluorescence, higher = more signal;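 note: fluorescence read at 667 nm with signal to noise per printed feature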
[11] = cell viability in Huh7 cells, primary screen, cytotoxicity control for HCV replication inhibitor project, CellTiter-Glo luminescence, basal, 48 h (AID 1143); settings: Huh7 HCV replicon, higher = more signal, called active from +8 up or from −8 down;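 note: Huh7 hepatoma cells carrying a hepatitis C replication reporter with no stimulus; test concentration not given here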
[12] = P. aeruginosa biofilm formation inhibitors, primary screen, PAO1 strain, BacTiter-Glo luminescence, LB-PBS (AID 1144); settings: 12 h, higher = more signal
[13] = CREB reporter modulators without forskolin, primary screen, cell-based, PC12, CRE-LacZ reporter, unstimulated (AID 1145); settings: no forskolin, luminescence, 4.5 h, higher = more signal, called active from +8 up or from −8 down
[14] = CREB reporter modulators under forskolin, primary screen, cell-based, PC12, CRE-LacZ reporter, forskolin-stimulated (AID 1146); settings: luminescence, 4.5 h, higher = more signal, called active from +8 up or from −8 down;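 note: PC12 cells with 6xCRE LacZ reporter stimulated by forskolin 10 µM; beta-galactosidase reporter signal reflecting CREB driven transcription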
[15] = target: Streptavidin (Streptomyces avidinii) (UniProt P22629); test: streptavidin binders on small-molecule microarray, primary screen, artefact control for SMM compound annotation, biophysical, 635/667 nm fluorescence (AID 1147); settings: streptavidin binding, higher = more signal;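 note: signal reflects streptavidin binding to arrayed compounds as a control protein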
Sequence of Streptavidin (Streptomyces avidinii) (P22629 whole entry, looked up): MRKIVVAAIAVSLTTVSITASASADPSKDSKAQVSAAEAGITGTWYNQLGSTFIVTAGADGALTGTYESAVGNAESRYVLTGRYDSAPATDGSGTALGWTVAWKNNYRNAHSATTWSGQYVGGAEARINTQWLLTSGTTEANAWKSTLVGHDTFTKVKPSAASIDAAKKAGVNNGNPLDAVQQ

[16] = small-molecule binders of probe aInhba, primary screen, biochemical, small-molecule microarray, 635/667 nm fluorescence (AID 1148); settings: higher = more signal;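 note: score merges 667nm spot fluorescence with signal-to-noise for antibody binding to printed compounds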
Torsin-1A (Homo sapiens) [17] = target: Torsin-1A (Homo sapiens) (UniProt O14656); test: torsin A binders from cell lysate, primary screen, small-molecule microarray, wild-type, 635/667 nm (AID 1149); settings: COS7 hTOR1A-WT lysate, 635 nm fluorescence, higher = more signal
Sequence of Torsin-1A (Homo sapiens) (O14656 whole entry, looked up): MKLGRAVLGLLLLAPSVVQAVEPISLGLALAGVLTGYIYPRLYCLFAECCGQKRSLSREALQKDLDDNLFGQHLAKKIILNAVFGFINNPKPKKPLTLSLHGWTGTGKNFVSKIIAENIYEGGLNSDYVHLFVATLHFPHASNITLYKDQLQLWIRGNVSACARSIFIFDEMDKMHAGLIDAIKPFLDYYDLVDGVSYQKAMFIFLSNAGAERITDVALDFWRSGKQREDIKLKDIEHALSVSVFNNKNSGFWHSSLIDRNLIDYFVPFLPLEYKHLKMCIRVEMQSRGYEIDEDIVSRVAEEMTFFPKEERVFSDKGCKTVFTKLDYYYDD

Torsin-1A (Homo sapiens) [18] = target: Torsin-1A (Homo sapiens) (UniProt O14656); test: small-molecule binders of mutant TOR1A in lysate, primary screen, cell lysate, small-molecule microarray, COS7 lysate, 635/667 nm fluorescence (AID 1150); settings: COS7 hTOR1A mutant lysate, 635 nm fluorescence, higher = more signal;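 note: score pools 667 nm emission and signal to noise measuring lysate protein binding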
[19] = tested on: Sonic hedgehog protein (Shh); test: small-molecule binders of Shh protein, primary screen, biochemical, small-molecule microarray, 635/667 nm fluorescence (AID 1151); settings: small-molecule microarray binding, 635 nm fluorescence; higher = more signal;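 note: Shh protein binding to compounds spotted on small-molecule microarray slides; score combines spot fluorescence intensity with signal-to-noise across triplicate slides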

Compound	composite z-score [1]	composite z-score [2]	composite z-score [3]	composite z-score [4]	composite z-score [5]	composite z-score [6]	z-score [7]	composite z-score (Lefty1)	composite z-score [8]	z-score [9]	composite z-score [10]	z-score [11]	z-score [12]	z-score [13]	z-score [14]	composite z-score [15]	composite z-score [16]	composite z-score (Torsin-1A (Homo sapiens) [17])	composite z-score (Torsin-1A (Homo sapiens) [18])	composite z-score [19]
CC(C)C[C@@H]1NC(=O)[C@@H]2C[C@H](C(=O)O)[C@H](c3ccc(O)cc3)N2C1=O	2.41	1.13	0.6	0.878	1.37	1.49	0.892	1.04	0.938	-2.98 (inactive)	0.415	-0.393 (inactive)	-0.934 (inactive)	-0.114 (inactive)	-0.837 (inactive)	0.741	-0.013	0.656	1.05	1.74
C=C(/C(=C/C[C@H](OC(=O)c1ccncc1)c1ccccc1OCCO)c1cc(C(=O)OC)ccc1OC)C(C)C	0.32	1.08	-0.145	0.314	1.07	1.39	-0.032	0.67	0.351	-0.538 (inactive)	0.913	-1.5 (inactive)	-0.439 (inactive)	6.99 (inactive)	0.644 (inactive)	-0.0945	-0.0375	0.712	0.441	1.74
COc1cccc(OC)c1C(=O)O[C@H]1[C@@H]2OC(=O)[C@H](Cc3cccc(Br)c3)C/C=C/C[C@@H](Cc3cccc(Br)c3)C(=O)O[C@H]2[C@@H](OC)O[C@@H]1CO	0.267	1.1	0.573	0.383	1.38	1.28	1.27	0.742	0.0452	-0.21 (inactive)	0.125	-1.74 (inactive)	-0.0318 (inactive)	-0.467 (inactive)	-0.201 (inactive)	-0.114	-0.128	-0.0031	0.529	1.23
COCCOC(=O)N1C(=O)[C@@]2(c3cc(C#CC4=CCCCC4)ccc31)[C@H](c1ccccc1OCCO)N1[C@H](c3ccccc3)[C@H](c3ccccc3)OC(=O)[C@H]1[C@@H]2C(N)=O	1.48	1.17	0.539	0.83	1.06	1.36	-1.8	0.91	-0.0974	-1.74 (inactive)	0.288	-6.61 (inactive)	-1.73 (inactive)	-2.37 (inactive)	-1.6 (inactive)	0.771	-0.115	1.21	0.137	1.7
O=C1C2C=CC(C(O)c3ccc([N+](=O)[O-])cc3)N(Nc3ccccc3)C2C(=O)N1c1ccccc1 (stereo not given)	0.175	0.976	1.38	1.02	0.544	-0.239	-0.467	0.27	0.611	-0.284 (inactive)	0.0051	0.0203 (inactive)	-0.0023 (inactive)	-0.333 (inactive)	0.495 (inactive)	-0.146	-0.101	-0.132	0.221	-0.653
COC(=O)C1=CC(CCCO)=CC(c2ccc(CN3CCCC3)cc2)N(Cc2sc3ccccc3c2Cl)C=C1C(=O)OC (stereo not given)	3.17	1.23	0.579	1.05	0.59	0.709	4.12	0.377	1.34	-2.8 (inactive)	1.25	-3.24 (inactive)	-0.782 (inactive)	0.209 (inactive)	-1.74 (inactive)	1.85	0.662	0.591	1.88	0.836
COCCOC(=O)N1C(=O)[C@@]2(c3cc(C#Cc4ccc(OC)cc4)ccc31)[C@H](C(=O)Nc1nc3ccccc3s1)[C@H]1C(=O)O[C@H](c3ccccc3)[C@H](c3ccccc3)N1[C@@H]2c1ccccc1OCCO	0.484	1.05	0.0699	0.922	1.32	1.04	-1.75	0.973	0.883	-1.76 (inactive)	0.0516	-4.28 (inactive)	-1.6 (inactive)	-1.7 (inactive)	-1.44 (inactive)	0.299	-0.0566	0.245	0.243	1.34
CC(=O)n1cc(C(O)C2C=CC3C(=O)N(c4ccccc4)C(=O)C3N2Nc2ccccc2F)c2ccccc21 (stereo not given)	1.01	0.726	0.251	1.02	-1.04	-0.89	-1.16	-0.274	0.0832	1.34 (inactive)	-0.296	-3.27 (inactive)	-1.69 (inactive)	-0.172 (inactive)	0.499 (inactive)	0.0289	-0.157	-0.561	0.495	-0.813
CCCCCN1CC=CC23O[C@@H]4C=CCOC(=O)[C@@H]4[C@H]2C(=O)N(CCCCCO)[C@@H]3C1=O (stereo not given in full)	0.584	-0.465	0.0875	-1.87	-0.232	-0.486	-0.465	0.604	0.0764	0.517 (inactive)	-0.659	-0.211 (inactive)	-1.51 (inactive)	-1.45 (inactive)	-0.151 (inactive)	-0.735	-0.213	0.459	2.16	0.32
CC1CC/C=C\[C@H]2OC34C=CCN(CCN5CCOCC5)C(=O)[C@H]3N(CCCCCCO)C(=O)[C@@H]4C2C(=O)O1 (stereo not given in full)	-0.37	-0.986	-0.411	-2.12	0.0859	-0.649	0.746	-0.259	-0.7	-0.934 (inactive)	-0.603	0.524 (inactive)	0.0591 (inactive)	0.605 (inactive)	0.241 (inactive)	-0.66	-0.104	-1.52	-0.948	0.527

— PubChem BioAssay
